Source: PubChem BioAssay
SKKanGAS inh – SKKanGAS growth inhibition; S. pyogenes SKKanGAS, kanamycin growth, BacTiter-Glo, 6 h; inhibition, % at 7.5 µM; 300,000 tested, 1.3% active; AID 1662;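 active = mean replicate score, as percent of positive control median, at least 50; inconclusive = mean below 50 but one replicate at or above 50; inactive = mean and every replicate below 50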;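 also: strain carries kanamycin resistance gene driven by streptokinase promoter and grows in 40 µg/ml kanamycin; loss of luminescence reflects streptokinase promoter inhibition or plain growth inhibition; 0% = median of DMSO wells and 100% = positive control at its reference dose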
Mdm2 MdmX PPI – human Mdm2/MdmX binding inhibition; O15151+Q00987; AID 485346; SaOS-2 split-luciferase Mdm2/MdmX complementation, luminescence; 330,000 tested, 3% active; inhibition, % at 8 µM;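 active = inhibition of at least 50% at 8 µM in the primary screen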
Target sequence (O15151 whole entry, looked up): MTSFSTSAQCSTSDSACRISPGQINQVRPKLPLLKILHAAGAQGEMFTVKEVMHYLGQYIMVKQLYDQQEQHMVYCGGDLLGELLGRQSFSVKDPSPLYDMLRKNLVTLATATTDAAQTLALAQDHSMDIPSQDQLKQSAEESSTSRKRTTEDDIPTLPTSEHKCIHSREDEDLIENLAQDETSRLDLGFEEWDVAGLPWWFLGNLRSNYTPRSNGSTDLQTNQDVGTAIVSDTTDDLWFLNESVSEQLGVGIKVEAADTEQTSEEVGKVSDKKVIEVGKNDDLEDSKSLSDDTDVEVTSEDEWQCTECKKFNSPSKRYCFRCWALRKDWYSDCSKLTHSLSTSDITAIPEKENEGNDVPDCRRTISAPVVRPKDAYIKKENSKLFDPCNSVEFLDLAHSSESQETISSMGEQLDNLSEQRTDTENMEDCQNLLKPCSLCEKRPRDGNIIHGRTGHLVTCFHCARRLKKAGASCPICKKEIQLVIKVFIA
Target sequence (Q00987 whole entry, looked up): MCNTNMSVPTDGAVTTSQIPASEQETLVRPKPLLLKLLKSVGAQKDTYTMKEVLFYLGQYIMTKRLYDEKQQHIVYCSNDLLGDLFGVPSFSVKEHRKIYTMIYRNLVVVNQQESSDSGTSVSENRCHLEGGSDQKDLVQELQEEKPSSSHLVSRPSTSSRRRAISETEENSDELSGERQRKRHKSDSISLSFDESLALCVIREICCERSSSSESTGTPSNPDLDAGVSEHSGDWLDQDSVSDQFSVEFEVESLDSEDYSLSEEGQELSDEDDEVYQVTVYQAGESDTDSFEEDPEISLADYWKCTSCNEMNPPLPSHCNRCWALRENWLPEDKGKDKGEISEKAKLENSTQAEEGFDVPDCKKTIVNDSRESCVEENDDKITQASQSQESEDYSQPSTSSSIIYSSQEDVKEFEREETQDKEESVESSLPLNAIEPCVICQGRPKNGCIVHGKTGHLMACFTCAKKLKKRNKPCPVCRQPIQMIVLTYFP
CSC inhib – blocks cancer stem cells; 300,000 tested, 1.1% active; AID 2717; cancer stem cell-like cells viability, luminescence; inhibition, % at 7.5 µM; in the data active = inhibition above about 75%; inconclusive = no clear call, values can overlap the other calls; tested in HMLE shEcad cells
Beta cell apopt – blocks beta cell apoptosis; AID 435005; 300,000 tested, 0.8% active; INS-1E cytokine-induced death, ATP luminescence, 48 h; percent of positive-control rescue, neutral wells zero; protection from apoptosis, % (no concentration beside the values);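 active = Every replicate reaches about 75%, or at least half do and their mean reaches it too, limit read from the data; inconclusive = At least half of replicates reach the limit but their mean does not; inactive = Under half of replicates reach the limit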;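 also: 0% = cytokine-treated negative control wells and 100% = positive control rescue; higher means more ATP so stronger rescue from cytokine killing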
MPTP inh – inhibitors of mitochondrial permeability transition pore; inhibition, % at 10 µM; AID 602449; 360,000 tested, 1.4% active; isolated mouse mitochondria, Ca2+ swelling absorbance, 30 min;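 active = inhibition of 50% or more, scaled per plate between neutral and stimulator controls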;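 also: 0% = DMSO wells given calcium and 100% = 1 mM EGTA wells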
Calb FLC – C. albicans growth modulation with fluconazole; C. albicans CaCi-2 (fluconazole-resistant clinical isolate) + fluconazole, Alamar Blue growth, 48 h; growth inhibition, % (test concentration not listed); 300,000 tested, 0.57% active; AID 1979;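 active = growth inhibition above about 58% in most replicates, limit read from the data, passing the limit was not always enough; inconclusive = exactly half the replicates above a set limit; inactive = most replicates below a set limit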;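 also: all wells also contain fluconazole at 8 µg/ml as a sub-toxic cotreatment; 0% = median of DMSO wells and 100% = median of geldanamycin control wells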
MPTP counter – mitochondrial membrane potential, counter-screen; 5,000 tested, 78% active; isolated mitochondria, Rhodamine 123 fluorescence; shares compounds with MPTP inh; inhibition, % at 10 µM; in the data active = inhibition above about 22%;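 also: 0% = DMSO vehicle and 100% = positive control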
MPTP swell DR – dose response confirmation of mitochondrial permeability transition pore inhibitors | IC50, µM | AID 651561 | shares compounds with MPTP inh | isolated mitochondria swelling, absorbance | 780 tested, 58% active; in the data active = IC50 below about 20 µM
MPTP cs DR – counter-screen for mitochondrial permeability transition pore inhibitors, dose response. shares compounds with MPTP inh. isolated mitochondria counterscreen, fluorescence read-out. IC50, µM. 780 tested, 49% active; in the data active = IC50 below about 80 µM
* hit, by the source's call; ? = inconclusive; nt = no result given. The list is not random: actives were taken first. Their share in the collection is about 5.4%.

SMILES | SKKanGAS inh | Mdm2 MdmX PPI | CSC inhib | Beta cell apopt | MPTP inh | Calb FLC | MPTP counter | others
CC(=O)Nc1ccc(NS(=O)(=O)c2cc(-c3cnc(C4CC4)o3)ccc2C)cc1 | -3 | 3 | 17 | 9 | -2 | 20 | nt
CN1/C(=C/C2CC(=O)N(c3ccc([N+](=O)[O-])cc3)C2=O)C(C)(C)c2ccccc21 (configuration not stated) | 6 | -10 | 16 | -7 | -1 | 7 | nt
COc1ccccc1-c1nnc(NC(=O)c2ccc(S(=O)(=O)N(C)C)cc2)o1 | 31 | 3 | 13 | -1 | -2 | -5 | nt
Cc1ccc(NC(=O)C/C(N)=N/O)cc1C | -3 | 14 | nt | nt | -1 | -7 | nt
Cc1c(Cl)cccc1NC(=O)c1cccnc1 | 4 | 16 | -4 | -2 | 1 | -10 | nt
Cc1csc2c(N3CCN(C(=O)Nc4ccc(Cl)c(Cl)c4)CC3)ncnc12 | 62* | 19 | 11 | -3 | 88* | 3 | 80*
CCCOc1ccc(S(=O)(=O)NNC(=O)c2cc3ccccc3o2)cc1 | 1 | 15 | -8 | 3 | 66* | 25 | 31*
O=C1CSc2ccc(C(=O)Nc3cccc(S(=O)(=O)Nc4ccc(Br)cc4)c3)cc2N1 | 73* | 28 | 87* | 41 | 89* | -1 | 71*
CC(C)(C)C1CCc2c(sc(NC(=O)CSc3ncn[nH]3)c2C#N)C1 (configuration not stated) | -2 | 32 | 93* | 16 | 52* | -5 | 66*
CC(C)CNC(=S)Nc1ccc(Oc2ccccc2)cc1 | 1 | 16 | nt | -3 | 92* | -5 | 98*
Cn1cc(Cl)c(C(=O)NC(=S)Nc2sc3c(c2C#N)CCCCC3)n1 | 29 | 12 | 17 | -1 | 83* | 7 | 21*
CCn1cc(CN2CCC(C(=O)Nc3cccc(-c4cccc(F)c4)c3)CC2)cn1 | -1 | 7 | 0 | -4 | 0 | -2 | nt
CC(C)(C)N(Cc1ccccc1)C(=O)COC(=O)CNC(=O)c1ccco1 | -2 | 15 | -20 | -10 | 0 | -12 | nt
Cc1cc2c(NCCc3ccccc3)ncnc2s1 | 0 | -12 | 17 | 108* | 103* | -5 | 95*
